# Only a selection was taken, and hits are over-represented in it overall.
# Shh pathway inh: blocks Sonic Hedgehog signaling; Shh-LIGHT2 Gli-luciferase reporter, 30 h; inhibition, % (no concentration beside the values); 22,000 compounds, 2.1% hits;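 active means mean inhibition across valid replicates above about 65%, limit read from the data; inconclusive means mean under the limit, yet half or more replicates past it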;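 further: pathway switched on by Shh-conditioned medium diluted 1 in 25 in low serum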
# MITF inhib: blocks MITF activity; TRPM1 promoter luciferase, luminescence, 24 h; inhibition, % (no concentration beside the values); 37,000 compounds, 0.28% hits; in the data active means inhibition above about 85%; inconclusive means no clear call, values can overlap the other calls; inactive means below about 68%;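 further: human melanocyte line stably carrying TRPM1 promoter luciferase reporter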
# YB-1 expr inh: YB-1 expression inhibition; U2OS, qRT-PCR YB-1 vs CDIP delta delta Cp, 16 h; active compounds read high; zero = DMSO, each unit about twofold; delta delta Cp (YB-1 minus CDIP) (concentration not given with the values); 30,000 compounds, 0.37% hits; AID 434959;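 active means delta delta Cp rounded down to an integer at or above 3, about 3 SD of DMSO wells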;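 further: higher means less YB-1 transcript or more CDIP transcript relative to DMSO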
# Numbers without * were called inactive; ? = inconclusive; . = no result shown.
SMILES,Shh pathway inh,MITF inhib,YB-1 expr inh
COc1ccc(NC(=O)N(C)C[C@H]2OCCCC[C@@H](C)Oc3ccc(NS(=O)(=O)c4ccc(F)cc4)cc3C(=O)N([C@H](C)CO)C[C@@H]2C)cc1,-4,-28,-0.26
C[C@@H]1CN([C@@H](C)CO)C(=O)c2cccc(NC(=O)c3ccc(-c4nccs4)cc3)c2O[C@H]1CN(C)Cc1ccc(Oc2ccccc2)cc1,28,60,-0.53
CNC(=O)COc1ccc(Nc2nnc(-c3ccc(OC)cc3)c3ccccc23)cc1,.,-12,.
COC(=O)Nc1ccc(S(=O)(=O)N(C)C)cc1,.,13,0.91
CCOC(=O)c1nnn2c1nc(Sc1nnc(-c3ccncc3)n1C)c1ccccc12,-13,7,-0.79
O=C1CC(c2ccccc2)Oc2ccccc21 (stereo not given),-30,-4,0.19
C[C@@H]1CCCCO[C@@H](CN(C)S(C)(=O)=O)[C@@H](C)CN([C@H](C)CO)C(=O)c2cc(NS(=O)(=O)c3ccc(F)cc3)ccc2O1,74*,1,-0.21
Cn1ncc(Br)c1-c1nc2ccccc2[nH]1,-22,-37,0.31
CCOC(=O)C(C#N)C(c1cccnc1)c1[nH]c(C)nc1O (stereo not given),-4,6,-0.33
CCOC(=O)/C(=N/O)C1=NN=C(N)SC1,3,-9,-0.18
C=C(C)C(=O)O[C@H]1[C@H]2C(=C)C(=O)O[C@@H]2C[C@@H](C)[C@@H]2O[C@@H]2C(=O)[C@](C)(O)[C@@H]1OC(C)=O,85*,-10,0.12
C[C@]12CC[C@@H]3c4ccc(O)cc4CC[C@H]3[C@@H]1CC[C@@H]2O,91*,24,0.081
C=CCNC(=O)CC1CCCCC1,3,-3,-0.072
CC(C)NC(=O)N(C)C[C@H]1OCCCC[C@@H](C)Oc2ccc(NS(=O)(=O)c3cn(C)cn3)cc2C(=O)N([C@H](C)CO)C[C@@H]1C,72*,-3,0.18
C=C1C(=O)O[C@@H]2/C=C(/COC(C)=O)CC/C=C(/CO)CC[C@@H]12,-2,-31,0.18
Cc1c(-c2ccccc2)[n+](=O)c(-c2ccc(Br)cc2)c(C)n1[O-],67*,9,-0.42
COc1cc(/C=C2/SC(=Nc3cc(C)cc(C)c3)NC2=O)cc(Br)c1OC,6,10,0.03
c1ccc2[nH]c(SCCSc3nc4ccccc4[nH]3)nc2c1,.,43,-0.077
CCCCCC(=O)O[C@]1(C(C)=O)CCC2C3CCC4=CC(=O)CC[C@]4(C)C3CC[C@@]21C (stereo not given in full),96*,13,0.37
O=C(Nc1ccc([N+](=O)[O-])cc1Cl)c1cc(Cl)ccc1O,88*,106*,0.039
COc1ccc(CN(C)C[C@@H]2OCCCC[C@@H](C)Oc3ccc(NS(=O)(=O)c4ccc(Cl)cc4)cc3C(=O)N([C@H](C)CO)C[C@@H]2C)cc1,-21,-4,0.23
COc1ccccc1NC(=O)/C=C\c1ccco1,68*,-61,-0.55
COC(=O)C1=C(C)N(Cc2ccccc2)C(=O)NC1c1ccccc1F (stereo not given),.,12,-1.1
COc1ccc(CN(C)C[C@@H]2Oc3ccc(NC(=O)Nc4ccc(C(F)(F)F)cc4)cc3CC(=O)N([C@H](C)CO)C[C@@H]2C)cc1,.,32,9.7*
CCc1ccc[n+](OC(=O)N(CC)CC)c1,.,5,-0.37
SMILES,Shh pathway inh,MITF inhib,YB-1 expr inh
C=CCN1C(=O)[C@@]2(O[C@@H](CCn3cc(CCO)nn3)[C@H]([Si](C)(C)c3ccc(OC)cc3)[C@H]2C)c2cc(N3CCC3=O)ccc21,.,.,0.06
CC(=C/C(=O)O)/C=C/c1ccccc1,.,0,0.2
CC1(C)CC[C@]2(C(=O)O[C@@H]3O[C@H](CO)[C@@H](O)[C@H](O)[C@H]3O)CC[C@]3(C)C(=CCC4[C@@]5(C)CC[C@H](O[C@@H]6O[C@H](CO)[C@@H](O)[C@H](O)[C@H]6O)[C@@](C)(CO)C5CC[C@]43C)[C@@H]2C1 (stereo not given in full),-40,-35,-0.63
Nc1ccc(OCC(O)C[n+]2ccccc2)cc1 (stereo not given),.,-2,-1.2
CCCCC1=NC2(CCCC2)C(=O)N1Cc1ccc(-c2ccccc2-c2nn[nH]n2)cc1,-21,5,0.058
COc1ccc(C(=O)NCCn2cc(SC(C)c3ccccc3)c3ccccc32)cc1 (stereo not given),78*,20,0.053
COc1ccc(OCc2ncc(-c3ccc4c(c3)OCCCO4)s2)cc1,3,-15,-0.23
COc1ccc(S(=O)(=O)Nc2ccc3c(c2)CC(=O)N([C@H](C)CO)C[C@@H](C)[C@H](CN(C)CC2CC2)O3)cc1,-23,-6,3.2*
CC1(C)C=Cc2c(cc3occ(-c4ccc5c(c4)OCO5)c(=O)c3c2O)O1,56,-20,0.025
C/C=C(/C)C(=O)O[C@@H](C)[C@@](C)(O)C(=O)O[C@H](C)[C@@H](OC(=O)/C(C)=C\C)c1cc(OC)c2c(c1)OCO2,89*,45,-1.3
CC(=O)N1CCc2cc(NC(=S)NCc3cccs3)ccc21,-27,-63,0.095
O=C(CCCCCC(=O)N/N=C/c1ccc(O)c2ccccc12)NO,.,.,-0.22
O=C(O)CCC(=O)Nc1ccc(Cc2ccncc2)cc1,-15,-10,8.6*
CS(=O)(=O)CS(=O)(=O)C1=C(N2CCOCC2)C2CCN1CC2,-7,-10,0.1
CCC(=O)Nc1ccc2c(c1)N(CC)C(C)(C)CC2C (stereo not given),29,13,0.013
O=C(CSc1nc(SCC(=O)c2ccccc2)c2ccccc2n1)c1ccccc1,76*,5,-0.041
O=c1cc(N2CCOCC2)oc2c1ccc1ccccc12,-70,-2,-0.33
C[C@H](CO)N1C[C@H](C)[C@@H](CN(C)C(=O)Nc2ccc(C(F)(F)F)cc2)Oc2ccc(NC(=O)C3CC3)cc2C1=O,-14,-5,3.3*
O=C(/C=N/O)Nc1cc(C(F)(F)F)cc(C(F)(F)F)c1,69*,24,-0.58
CCNc1nc(F)cc(=O)[nH]1,.,-2,-0.2
Oc1c(C(Nc2cccnc2)c2ccc(Cl)cc2)ccc2cccnc12 (stereo not given),.,39,.
COc1ccc(-c2nnc(Nc3cccc(C(F)(F)F)c3)c3ccccc23)cc1,87*,52,-0.53
C[C@H](CO)N1C[C@H](C)[C@H](CN(C)C(=O)Nc2ccc(F)cc2)Oc2ccc(NC(=O)Nc3ccc(F)cc3)cc2C1=O,107*,-23,-0.28
CC(=O)N[C@@H](Cc1ccccc1)C(=O)NN,-13,-2,0.12

# Source: PubChem
